About 8,800 targets were measured; listed, in parts, are those with a hit and a random draw of the rest. About 0.5% of all pairs of compound and target were hits.

UniProt P52701, sequence (P52701 whole entry, looked up): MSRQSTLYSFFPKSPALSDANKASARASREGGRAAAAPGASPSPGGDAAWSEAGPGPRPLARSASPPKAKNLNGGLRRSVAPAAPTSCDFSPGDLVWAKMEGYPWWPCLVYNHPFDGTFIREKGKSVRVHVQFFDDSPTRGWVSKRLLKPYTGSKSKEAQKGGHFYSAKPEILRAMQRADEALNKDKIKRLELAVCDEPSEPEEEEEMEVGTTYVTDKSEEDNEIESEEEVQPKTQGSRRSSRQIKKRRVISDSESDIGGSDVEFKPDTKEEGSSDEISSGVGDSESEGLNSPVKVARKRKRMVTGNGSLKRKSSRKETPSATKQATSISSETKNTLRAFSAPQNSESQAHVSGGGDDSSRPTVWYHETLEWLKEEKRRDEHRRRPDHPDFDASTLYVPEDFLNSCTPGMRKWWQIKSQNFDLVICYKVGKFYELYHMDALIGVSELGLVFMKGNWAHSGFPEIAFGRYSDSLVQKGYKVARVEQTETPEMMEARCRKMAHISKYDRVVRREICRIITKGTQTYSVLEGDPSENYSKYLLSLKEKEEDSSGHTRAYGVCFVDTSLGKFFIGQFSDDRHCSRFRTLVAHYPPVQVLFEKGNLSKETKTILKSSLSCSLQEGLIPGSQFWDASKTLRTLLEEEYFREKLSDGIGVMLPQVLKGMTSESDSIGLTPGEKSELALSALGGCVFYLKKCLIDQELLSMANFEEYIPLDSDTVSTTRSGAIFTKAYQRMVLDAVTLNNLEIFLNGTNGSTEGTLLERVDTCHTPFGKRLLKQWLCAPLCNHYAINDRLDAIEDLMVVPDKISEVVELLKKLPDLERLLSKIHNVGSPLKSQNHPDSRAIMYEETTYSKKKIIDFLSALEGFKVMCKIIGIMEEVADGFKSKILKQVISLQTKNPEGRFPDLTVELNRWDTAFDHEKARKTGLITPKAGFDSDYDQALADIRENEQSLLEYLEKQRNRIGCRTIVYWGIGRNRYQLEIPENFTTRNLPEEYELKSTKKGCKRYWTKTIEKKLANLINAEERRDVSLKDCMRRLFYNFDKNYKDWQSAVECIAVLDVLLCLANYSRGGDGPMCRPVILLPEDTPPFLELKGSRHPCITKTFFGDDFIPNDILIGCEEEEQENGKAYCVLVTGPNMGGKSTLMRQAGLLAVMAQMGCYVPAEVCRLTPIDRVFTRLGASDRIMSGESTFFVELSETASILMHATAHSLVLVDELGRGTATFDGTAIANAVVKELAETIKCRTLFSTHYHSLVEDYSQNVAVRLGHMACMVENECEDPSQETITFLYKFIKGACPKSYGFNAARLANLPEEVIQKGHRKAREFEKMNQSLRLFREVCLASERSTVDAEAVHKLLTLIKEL
UniProt Q969R2, sequence (Q969R2 whole entry, looked up): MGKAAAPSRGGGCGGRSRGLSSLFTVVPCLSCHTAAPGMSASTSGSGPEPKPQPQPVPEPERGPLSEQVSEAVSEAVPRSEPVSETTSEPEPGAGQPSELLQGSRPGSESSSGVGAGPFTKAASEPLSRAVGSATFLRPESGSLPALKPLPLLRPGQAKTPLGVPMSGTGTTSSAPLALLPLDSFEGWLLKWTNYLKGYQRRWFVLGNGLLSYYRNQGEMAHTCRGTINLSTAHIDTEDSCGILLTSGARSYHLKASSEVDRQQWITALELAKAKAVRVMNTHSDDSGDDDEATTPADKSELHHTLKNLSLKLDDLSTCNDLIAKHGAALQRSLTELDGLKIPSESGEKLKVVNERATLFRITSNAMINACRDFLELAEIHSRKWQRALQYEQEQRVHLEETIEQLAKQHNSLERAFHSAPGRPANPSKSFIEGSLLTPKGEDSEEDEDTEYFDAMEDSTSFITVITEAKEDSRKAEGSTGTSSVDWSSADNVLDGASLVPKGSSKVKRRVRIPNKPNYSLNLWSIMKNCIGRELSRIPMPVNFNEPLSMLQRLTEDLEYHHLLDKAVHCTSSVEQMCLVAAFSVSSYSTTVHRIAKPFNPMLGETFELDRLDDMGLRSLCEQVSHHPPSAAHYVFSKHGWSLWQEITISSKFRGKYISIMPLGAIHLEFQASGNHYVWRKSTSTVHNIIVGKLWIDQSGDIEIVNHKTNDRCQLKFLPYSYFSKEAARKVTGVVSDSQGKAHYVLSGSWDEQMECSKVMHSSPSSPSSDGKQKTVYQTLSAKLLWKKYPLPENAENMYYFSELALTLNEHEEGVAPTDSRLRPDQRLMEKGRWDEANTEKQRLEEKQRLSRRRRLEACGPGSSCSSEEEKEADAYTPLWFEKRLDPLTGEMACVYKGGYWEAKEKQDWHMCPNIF
UniProt Q9Y6C9, sequence (Q9Y6C9 whole entry, looked up): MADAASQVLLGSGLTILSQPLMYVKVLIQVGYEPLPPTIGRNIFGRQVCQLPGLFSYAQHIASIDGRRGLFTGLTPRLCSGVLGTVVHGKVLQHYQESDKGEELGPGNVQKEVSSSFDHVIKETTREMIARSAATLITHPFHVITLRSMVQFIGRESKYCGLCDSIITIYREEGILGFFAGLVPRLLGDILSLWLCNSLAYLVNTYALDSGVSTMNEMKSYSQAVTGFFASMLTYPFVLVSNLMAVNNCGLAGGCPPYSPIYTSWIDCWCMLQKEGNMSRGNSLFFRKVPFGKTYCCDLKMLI
UniProt Q9NX02, sequence (Q9NX02 whole entry, looked up): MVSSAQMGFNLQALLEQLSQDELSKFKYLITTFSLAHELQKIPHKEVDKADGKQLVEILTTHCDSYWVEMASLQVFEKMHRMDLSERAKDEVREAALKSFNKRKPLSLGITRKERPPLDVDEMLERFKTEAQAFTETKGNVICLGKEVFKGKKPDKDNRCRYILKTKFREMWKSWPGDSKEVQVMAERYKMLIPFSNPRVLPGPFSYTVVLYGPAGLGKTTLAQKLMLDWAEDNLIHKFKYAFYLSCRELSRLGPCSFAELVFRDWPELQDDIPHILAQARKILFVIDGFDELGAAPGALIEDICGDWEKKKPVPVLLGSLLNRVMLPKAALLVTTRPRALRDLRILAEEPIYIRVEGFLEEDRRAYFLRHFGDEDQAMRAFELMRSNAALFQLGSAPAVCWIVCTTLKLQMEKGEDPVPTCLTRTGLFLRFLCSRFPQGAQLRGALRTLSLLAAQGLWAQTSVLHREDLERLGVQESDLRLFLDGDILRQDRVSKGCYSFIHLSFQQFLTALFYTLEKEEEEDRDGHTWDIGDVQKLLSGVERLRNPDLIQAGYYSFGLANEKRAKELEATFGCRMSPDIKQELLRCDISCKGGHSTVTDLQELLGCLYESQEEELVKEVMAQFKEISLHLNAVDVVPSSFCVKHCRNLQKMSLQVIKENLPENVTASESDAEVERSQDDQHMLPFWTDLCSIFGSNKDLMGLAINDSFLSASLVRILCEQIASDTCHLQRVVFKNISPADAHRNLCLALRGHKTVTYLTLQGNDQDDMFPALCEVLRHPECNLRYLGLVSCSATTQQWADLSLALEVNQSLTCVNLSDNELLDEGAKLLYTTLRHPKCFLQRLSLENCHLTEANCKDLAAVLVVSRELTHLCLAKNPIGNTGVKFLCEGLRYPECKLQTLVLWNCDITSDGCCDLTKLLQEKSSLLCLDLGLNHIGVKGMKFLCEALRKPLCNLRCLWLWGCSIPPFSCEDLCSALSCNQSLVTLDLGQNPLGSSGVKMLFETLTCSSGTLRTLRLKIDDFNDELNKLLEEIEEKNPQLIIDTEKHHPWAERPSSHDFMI
UniProt Q9NZJ9, sequence (Q9NZJ9 whole entry, looked up): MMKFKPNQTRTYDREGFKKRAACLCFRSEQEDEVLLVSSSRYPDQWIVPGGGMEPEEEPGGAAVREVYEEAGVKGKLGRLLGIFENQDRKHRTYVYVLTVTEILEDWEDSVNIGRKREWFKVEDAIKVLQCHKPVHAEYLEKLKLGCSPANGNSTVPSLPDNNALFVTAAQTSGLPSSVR
UniProt P30419, sequence (P30419 whole entry, looked up): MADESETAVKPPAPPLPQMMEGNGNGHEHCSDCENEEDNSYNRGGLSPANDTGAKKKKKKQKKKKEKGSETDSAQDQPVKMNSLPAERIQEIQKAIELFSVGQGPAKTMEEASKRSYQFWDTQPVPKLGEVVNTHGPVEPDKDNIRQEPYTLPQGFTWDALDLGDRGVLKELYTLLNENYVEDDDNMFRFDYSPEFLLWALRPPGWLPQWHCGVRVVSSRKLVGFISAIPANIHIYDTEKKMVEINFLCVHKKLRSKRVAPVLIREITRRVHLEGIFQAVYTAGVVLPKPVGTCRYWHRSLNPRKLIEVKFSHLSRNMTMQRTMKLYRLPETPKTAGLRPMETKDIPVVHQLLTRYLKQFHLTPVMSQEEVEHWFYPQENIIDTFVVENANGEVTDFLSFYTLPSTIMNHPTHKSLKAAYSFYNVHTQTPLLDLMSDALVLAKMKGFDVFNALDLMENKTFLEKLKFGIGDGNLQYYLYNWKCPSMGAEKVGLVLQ
UniProt O00221, sequence (O00221 whole entry, looked up): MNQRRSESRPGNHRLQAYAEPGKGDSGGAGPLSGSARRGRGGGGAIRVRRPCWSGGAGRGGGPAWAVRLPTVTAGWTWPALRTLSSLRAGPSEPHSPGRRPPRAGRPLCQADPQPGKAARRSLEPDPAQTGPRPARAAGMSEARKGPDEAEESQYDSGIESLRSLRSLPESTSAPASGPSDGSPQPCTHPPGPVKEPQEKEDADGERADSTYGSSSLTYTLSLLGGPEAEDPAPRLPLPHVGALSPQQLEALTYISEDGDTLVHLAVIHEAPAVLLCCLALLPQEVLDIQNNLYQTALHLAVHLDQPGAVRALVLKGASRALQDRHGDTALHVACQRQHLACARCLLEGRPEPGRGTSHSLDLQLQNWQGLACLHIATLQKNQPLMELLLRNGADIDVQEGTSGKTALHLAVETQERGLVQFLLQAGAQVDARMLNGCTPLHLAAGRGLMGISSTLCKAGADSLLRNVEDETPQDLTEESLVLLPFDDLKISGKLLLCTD
UniProt Q9Y530, sequence (Q9Y530 whole entry, looked up): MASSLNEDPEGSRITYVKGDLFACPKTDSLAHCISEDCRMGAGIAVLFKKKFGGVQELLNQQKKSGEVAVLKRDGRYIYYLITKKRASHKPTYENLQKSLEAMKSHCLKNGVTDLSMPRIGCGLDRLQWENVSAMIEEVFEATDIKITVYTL

Compound in this assay: C1=CC=C(C=C1)C2=NC(=C(N2)C3=CC=NC=C3)C4=CC(=C(C=C4)Cl)O
As to the kind of experiment: log2 fold change, soluble protein after heating vs DMSO (PISA); higher = thermal stabilisation; K562 lysate, 10 uM; active = over 0.2 and 3.5 SD of the protein, either way, in both replicates (recomputed). The essentials: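 Thermal stability, expressed as log-two fold change relative to solvent controls, is given from duplicates. Crude K562 extract in PBS pH 7.4 with 1 mM MgCl2, at 1 mg/mL protein, was treated with 10 μM compound for 30 min and heated in aliquots for 3 min across 48°C-58°C. After pooling, adjustment to 0.5% NP-40 at 4°C and centrifugation at 21,000xg for 90 min, supernatant protein was measured by TMTpro 16plex LC-MS/MS with channel sums equalised.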
For the target NUP93 (UniProt Q8N1F7), the log2 fold change was -0.022 (inactive).

Consider PANK4 (UniProt Q9NVE7), for which the log2 fold change is 0.003 (inactive).

Regarding NIPSNAP3A (UniProt Q9UFN0), the log2 fold change is 0.003 (inactive).

Regarding OSBP2 (UniProt Q969R2), the log2 fold change is -0.077 (inactive).

Turning to MTCH2 (UniProt Q9Y6C9), the log2 fold change is -0.004 (inactive).

Take NUP160 (UniProt Q12769): the log2 fold change is -0.012 (inactive).

With NEK7 (UniProt Q8TDX7), the log2 fold change was 0.053 (inactive).

Turning to NLRP2 (UniProt Q9NX02), the log2 fold change was -0.002 (inactive).

As to NUMB (UniProt P49757), the log2 fold change was -0.009 (inactive).

With NEK9 (UniProt Q8TD19), the log2 fold change is -0.013 (inactive).

As to MSH6 (UniProt P52701), the log2 fold change is 0.008 (inactive).

Take NIFK (UniProt Q9BYG3): the log2 fold change was 0.038 (inactive).

Take OGFOD2 (UniProt Q6N063): the log2 fold change was -0.034 (inactive).

NFATC1 (UniProt O95644): the log2 fold change was 0.065 (inactive).

On to NFIC (UniProt P08651), for which the log2 fold change was -0.084 (inactive).

In the case of OARD1 (UniProt Q9Y530), the log2 fold change is -0.015 (inactive).

For the target NOB1 (UniProt Q9ULX3), the log2 fold change is 0.023 (inactive).

As to NARS2 (UniProt Q96I59), the log2 fold change was -0.021 (inactive).

For NUP188 (UniProt Q5SRE5), the log2 fold change was -0.03 (inactive).

As to NFKBIE (UniProt O00221), the log2 fold change was 0.059 (inactive).

As to NNT (UniProt Q13423), the log2 fold change is -0.008 (inactive).

Consider ORC5 (UniProt O43913), for which the log2 fold change was 0.029 (inactive).

For the target MYO1D (UniProt O94832), the log2 fold change was 0.01 (inactive).

Consider OTUD7B (UniProt Q6GQQ9), for which the log2 fold change was -0.006 (inactive).

NUF2 (UniProt Q9BZD4): the log2 fold change was -0.047 (inactive).

As for PBK (UniProt Q96KB5), the log2 fold change was 0.008 (inactive).

For the target NUDT4 (UniProt Q9NZJ9), the log2 fold change was -0.009 (inactive).

Take MYD88 isoform 6 (UniProt Q99836): the log2 fold change was -0.015 (inactive).

For MRPL53 (UniProt Q96EL3), the log2 fold change was -0.015 (inactive).

As to MTMR6 (UniProt Q9Y217), the log2 fold change was -0.009 (inactive).

NELFCD (UniProt Q8IXH7): the log2 fold change is -0.019 (inactive).

For NPLOC4 isoform 2 (UniProt Q8TAT6), the log2 fold change is 0.011 (inactive).

As for NCOR2 (UniProt C9J0Q5), the log2 fold change was 0.054 (inactive).

NUDT5 (UniProt Q9UKK9): the log2 fold change was -0.002 (inactive).

Regarding NMT1 (UniProt P30419), the log2 fold change was -0.024 (inactive).

With PARD3 (UniProt Q8TEW0), the log2 fold change is 0.021 (inactive).

Values taken from the supplement of paper PMC10849652.
